Source: ChEMBL document CHEMBL1961873, “Compounds: GSK PKIS; Assays: Nanosyn kinase panel” (2012)

Key:
[1] = molecular target: Protein kinase C gamma type (Homo sapiens) (UniProt P05129); conditions: at 1 µM;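 further: each value is an averaged percent inhibition of the enzyme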
[2] = molecular target: T1, Protein kinase C iota type (Homo sapiens) (UniProt P41743); conditions: at 0.1 µM
T1 sequence (whole entry): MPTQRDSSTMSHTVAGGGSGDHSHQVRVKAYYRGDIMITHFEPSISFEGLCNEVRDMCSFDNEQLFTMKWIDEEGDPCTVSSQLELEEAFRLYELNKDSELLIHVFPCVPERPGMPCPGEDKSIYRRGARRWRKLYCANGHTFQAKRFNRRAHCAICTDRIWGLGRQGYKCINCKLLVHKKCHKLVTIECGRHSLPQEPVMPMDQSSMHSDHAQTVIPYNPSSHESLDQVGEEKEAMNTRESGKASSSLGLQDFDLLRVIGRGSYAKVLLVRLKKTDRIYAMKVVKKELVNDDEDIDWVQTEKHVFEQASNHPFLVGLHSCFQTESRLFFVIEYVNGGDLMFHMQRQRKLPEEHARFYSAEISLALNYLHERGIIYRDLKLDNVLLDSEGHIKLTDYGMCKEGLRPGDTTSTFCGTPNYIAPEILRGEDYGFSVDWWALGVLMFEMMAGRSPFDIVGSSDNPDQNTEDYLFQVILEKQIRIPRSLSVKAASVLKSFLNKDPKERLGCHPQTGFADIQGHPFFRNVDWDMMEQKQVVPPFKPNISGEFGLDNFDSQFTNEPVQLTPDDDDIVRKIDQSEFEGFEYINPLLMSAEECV

[3] = molecular target: T1, Protein kinase C iota type (Homo sapiens); conditions: at 1 µM
[4] = molecular target: Protein kinase C theta type (Homo sapiens) (UniProt Q04759); conditions: at 0.1 µM
[5] = molecular target: Protein kinase C theta type (Homo sapiens) (UniProt Q04759); conditions: at 1 µM
[6] = molecular target: Protein kinase C beta type (Homo sapiens) (UniProt P05771); conditions: at 0.1 µM
[7] = molecular target: Protein kinase C beta type (Homo sapiens) (UniProt P05771); conditions: at 1 µM
[8] = molecular target: T2, Serine/threonine-protein kinase D1 (Homo sapiens) (UniProt Q15139); conditions: at 0.1 µM
T2 sequence (whole entry): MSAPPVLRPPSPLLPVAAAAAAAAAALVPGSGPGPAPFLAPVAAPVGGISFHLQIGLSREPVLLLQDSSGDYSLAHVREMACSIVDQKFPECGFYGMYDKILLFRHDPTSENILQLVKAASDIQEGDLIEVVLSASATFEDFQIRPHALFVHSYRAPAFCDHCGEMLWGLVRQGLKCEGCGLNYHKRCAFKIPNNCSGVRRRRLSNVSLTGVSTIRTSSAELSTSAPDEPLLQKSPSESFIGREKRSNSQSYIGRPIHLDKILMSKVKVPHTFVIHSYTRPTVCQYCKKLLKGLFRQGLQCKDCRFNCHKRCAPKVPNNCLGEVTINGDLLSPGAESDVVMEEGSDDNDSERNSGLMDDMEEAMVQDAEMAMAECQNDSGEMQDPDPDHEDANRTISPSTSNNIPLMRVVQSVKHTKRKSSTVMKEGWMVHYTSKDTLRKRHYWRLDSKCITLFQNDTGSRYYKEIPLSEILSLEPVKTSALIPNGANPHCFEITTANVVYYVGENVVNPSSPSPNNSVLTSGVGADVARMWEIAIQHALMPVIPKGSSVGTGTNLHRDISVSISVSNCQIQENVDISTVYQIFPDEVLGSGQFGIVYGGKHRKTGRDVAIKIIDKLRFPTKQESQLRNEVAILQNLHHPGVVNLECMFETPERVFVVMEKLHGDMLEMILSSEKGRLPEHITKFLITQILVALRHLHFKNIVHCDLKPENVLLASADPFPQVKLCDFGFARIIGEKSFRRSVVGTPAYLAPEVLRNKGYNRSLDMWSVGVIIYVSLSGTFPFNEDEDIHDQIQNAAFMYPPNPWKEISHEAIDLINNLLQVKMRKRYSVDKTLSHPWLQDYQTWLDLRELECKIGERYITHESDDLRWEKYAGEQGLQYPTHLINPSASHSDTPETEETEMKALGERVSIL

[9] = molecular target: T2, Serine/threonine-protein kinase D1 (Homo sapiens); conditions: at 1 µM
[10] = molecular target: T3, Serine/threonine-protein kinase D2 (Homo sapiens) (UniProt Q9BZL6); conditions: at 0.1 µM
T3 sequence (whole entry): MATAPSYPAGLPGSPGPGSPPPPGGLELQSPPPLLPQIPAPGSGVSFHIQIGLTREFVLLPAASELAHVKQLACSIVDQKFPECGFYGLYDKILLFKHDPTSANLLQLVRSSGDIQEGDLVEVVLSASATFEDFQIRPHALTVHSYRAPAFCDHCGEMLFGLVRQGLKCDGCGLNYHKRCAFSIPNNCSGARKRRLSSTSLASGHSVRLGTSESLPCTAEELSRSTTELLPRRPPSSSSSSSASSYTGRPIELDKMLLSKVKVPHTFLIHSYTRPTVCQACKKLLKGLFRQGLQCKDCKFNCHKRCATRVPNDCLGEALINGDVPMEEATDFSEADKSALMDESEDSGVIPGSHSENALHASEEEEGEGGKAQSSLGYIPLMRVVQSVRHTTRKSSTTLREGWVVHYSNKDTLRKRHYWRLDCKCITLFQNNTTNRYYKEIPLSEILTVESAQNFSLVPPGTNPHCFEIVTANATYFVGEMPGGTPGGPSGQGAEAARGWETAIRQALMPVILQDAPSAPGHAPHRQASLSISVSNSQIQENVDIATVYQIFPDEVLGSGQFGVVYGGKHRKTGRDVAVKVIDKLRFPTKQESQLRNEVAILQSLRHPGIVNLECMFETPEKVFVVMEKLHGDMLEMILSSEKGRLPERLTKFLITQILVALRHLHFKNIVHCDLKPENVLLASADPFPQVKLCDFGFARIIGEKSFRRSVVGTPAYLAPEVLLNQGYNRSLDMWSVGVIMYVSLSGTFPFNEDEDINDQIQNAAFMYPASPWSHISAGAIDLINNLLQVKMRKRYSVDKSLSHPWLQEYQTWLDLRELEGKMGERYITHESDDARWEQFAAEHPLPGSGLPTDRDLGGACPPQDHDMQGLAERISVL

[11] = molecular target: T3, Serine/threonine-protein kinase D2 (Homo sapiens); conditions: at 1 µM
[12] = molecular target: T4, Serine/threonine-protein kinase D3 (Homo sapiens) (UniProt O94806); conditions: at 0.1 µM
T4 sequence (whole entry): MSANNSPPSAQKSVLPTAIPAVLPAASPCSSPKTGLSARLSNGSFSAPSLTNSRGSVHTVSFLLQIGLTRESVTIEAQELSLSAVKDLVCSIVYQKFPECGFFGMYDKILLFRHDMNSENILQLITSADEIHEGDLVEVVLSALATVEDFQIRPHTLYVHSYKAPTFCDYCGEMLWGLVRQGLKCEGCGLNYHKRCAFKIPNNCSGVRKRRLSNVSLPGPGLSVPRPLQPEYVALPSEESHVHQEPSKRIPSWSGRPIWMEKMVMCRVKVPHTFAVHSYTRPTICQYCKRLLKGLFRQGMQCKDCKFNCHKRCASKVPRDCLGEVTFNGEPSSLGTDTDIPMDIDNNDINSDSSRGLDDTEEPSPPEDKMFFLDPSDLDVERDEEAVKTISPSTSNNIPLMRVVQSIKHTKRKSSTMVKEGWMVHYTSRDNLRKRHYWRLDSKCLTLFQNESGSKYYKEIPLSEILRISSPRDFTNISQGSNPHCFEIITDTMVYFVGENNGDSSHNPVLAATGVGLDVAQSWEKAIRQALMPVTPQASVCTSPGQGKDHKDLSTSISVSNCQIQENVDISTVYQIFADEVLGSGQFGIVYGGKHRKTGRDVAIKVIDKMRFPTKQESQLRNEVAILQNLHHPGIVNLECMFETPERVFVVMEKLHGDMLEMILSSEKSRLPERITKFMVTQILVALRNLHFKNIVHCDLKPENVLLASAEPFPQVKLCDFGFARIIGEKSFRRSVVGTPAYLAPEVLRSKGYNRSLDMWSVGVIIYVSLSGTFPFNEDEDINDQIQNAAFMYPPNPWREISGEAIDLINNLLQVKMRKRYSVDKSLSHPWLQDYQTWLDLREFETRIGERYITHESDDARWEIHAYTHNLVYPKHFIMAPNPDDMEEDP

[13] = molecular target: T4, Serine/threonine-protein kinase D3 (Homo sapiens); conditions: at 1 µM
[14] = molecular target: T5, cGMP-dependent protein kinase 1 (Homo sapiens) (UniProt Q13976); conditions: at 0.1 µM
T5 sequence (whole entry): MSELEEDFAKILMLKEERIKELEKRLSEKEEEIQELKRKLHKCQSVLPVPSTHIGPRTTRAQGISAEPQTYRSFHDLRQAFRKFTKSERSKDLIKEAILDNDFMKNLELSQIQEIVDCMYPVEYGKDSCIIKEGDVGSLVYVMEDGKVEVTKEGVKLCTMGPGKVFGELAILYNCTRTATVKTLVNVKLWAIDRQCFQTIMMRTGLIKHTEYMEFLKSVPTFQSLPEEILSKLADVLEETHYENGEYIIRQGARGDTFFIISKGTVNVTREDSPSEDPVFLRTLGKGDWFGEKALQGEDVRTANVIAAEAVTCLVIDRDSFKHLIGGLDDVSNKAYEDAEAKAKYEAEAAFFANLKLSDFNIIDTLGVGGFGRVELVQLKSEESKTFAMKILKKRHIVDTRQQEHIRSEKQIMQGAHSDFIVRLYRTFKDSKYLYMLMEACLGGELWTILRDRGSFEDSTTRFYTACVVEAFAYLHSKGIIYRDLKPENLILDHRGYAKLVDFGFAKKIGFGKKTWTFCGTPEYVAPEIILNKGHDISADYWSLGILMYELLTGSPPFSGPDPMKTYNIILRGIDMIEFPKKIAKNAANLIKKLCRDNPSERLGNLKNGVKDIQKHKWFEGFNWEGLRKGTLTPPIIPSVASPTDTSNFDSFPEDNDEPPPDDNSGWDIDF

[15] = molecular target: T5, cGMP-dependent protein kinase 1 (Homo sapiens); conditions: at 1 µM
[16] = molecular target: T6, cGMP-dependent protein kinase 2 (Homo sapiens) (UniProt Q13237); conditions: at 0.1 µM
T6 sequence (whole entry): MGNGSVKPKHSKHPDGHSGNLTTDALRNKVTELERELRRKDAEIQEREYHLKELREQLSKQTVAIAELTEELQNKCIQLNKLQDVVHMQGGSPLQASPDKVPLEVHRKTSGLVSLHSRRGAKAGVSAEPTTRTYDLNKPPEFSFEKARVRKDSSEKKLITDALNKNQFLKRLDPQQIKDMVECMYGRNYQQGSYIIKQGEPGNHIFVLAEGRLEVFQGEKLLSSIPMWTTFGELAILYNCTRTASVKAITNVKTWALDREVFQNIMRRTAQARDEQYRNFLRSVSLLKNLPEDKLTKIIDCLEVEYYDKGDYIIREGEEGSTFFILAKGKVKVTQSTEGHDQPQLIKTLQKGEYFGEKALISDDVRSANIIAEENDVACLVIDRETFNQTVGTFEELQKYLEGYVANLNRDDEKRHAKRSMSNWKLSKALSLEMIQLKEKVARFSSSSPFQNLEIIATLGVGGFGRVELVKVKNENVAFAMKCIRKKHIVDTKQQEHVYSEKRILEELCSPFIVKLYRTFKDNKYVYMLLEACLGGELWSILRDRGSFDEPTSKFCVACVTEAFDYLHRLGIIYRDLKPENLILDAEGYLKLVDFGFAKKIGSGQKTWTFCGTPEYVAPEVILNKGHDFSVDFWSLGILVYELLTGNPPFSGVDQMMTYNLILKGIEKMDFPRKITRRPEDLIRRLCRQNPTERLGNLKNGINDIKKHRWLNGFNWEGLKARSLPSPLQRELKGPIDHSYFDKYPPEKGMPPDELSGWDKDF

[17] = molecular target: T6, cGMP-dependent protein kinase 2 (Homo sapiens); conditions: at 1 µM
[18] = molecular target: T7, cAMP-dependent protein kinase catalytic subunit PRKX (Homo sapiens) (UniProt P51817); conditions: at 0.1 µM
T7 sequence (whole entry): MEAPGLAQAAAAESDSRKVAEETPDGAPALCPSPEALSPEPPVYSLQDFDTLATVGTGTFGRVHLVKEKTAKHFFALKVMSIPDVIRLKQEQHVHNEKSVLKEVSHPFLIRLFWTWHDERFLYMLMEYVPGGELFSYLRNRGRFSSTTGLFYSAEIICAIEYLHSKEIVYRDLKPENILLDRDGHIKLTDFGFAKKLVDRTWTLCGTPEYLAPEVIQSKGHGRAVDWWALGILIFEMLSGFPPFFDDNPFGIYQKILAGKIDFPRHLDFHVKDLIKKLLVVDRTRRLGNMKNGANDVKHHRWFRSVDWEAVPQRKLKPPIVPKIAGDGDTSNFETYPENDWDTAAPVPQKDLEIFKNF

[19] = molecular target: T7, cAMP-dependent protein kinase catalytic subunit PRKX (Homo sapiens); conditions: at 1 µM
[20] = molecular target: Rho-associated protein kinase 1 (Homo sapiens) (UniProt Q13464); conditions: at 0.1 µM;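 further: values are mean percent inhibition of ROCK1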
Sequence of Rho-associated protein kinase 1 (Homo sapiens) (Q13464 2-1354 limits assumed): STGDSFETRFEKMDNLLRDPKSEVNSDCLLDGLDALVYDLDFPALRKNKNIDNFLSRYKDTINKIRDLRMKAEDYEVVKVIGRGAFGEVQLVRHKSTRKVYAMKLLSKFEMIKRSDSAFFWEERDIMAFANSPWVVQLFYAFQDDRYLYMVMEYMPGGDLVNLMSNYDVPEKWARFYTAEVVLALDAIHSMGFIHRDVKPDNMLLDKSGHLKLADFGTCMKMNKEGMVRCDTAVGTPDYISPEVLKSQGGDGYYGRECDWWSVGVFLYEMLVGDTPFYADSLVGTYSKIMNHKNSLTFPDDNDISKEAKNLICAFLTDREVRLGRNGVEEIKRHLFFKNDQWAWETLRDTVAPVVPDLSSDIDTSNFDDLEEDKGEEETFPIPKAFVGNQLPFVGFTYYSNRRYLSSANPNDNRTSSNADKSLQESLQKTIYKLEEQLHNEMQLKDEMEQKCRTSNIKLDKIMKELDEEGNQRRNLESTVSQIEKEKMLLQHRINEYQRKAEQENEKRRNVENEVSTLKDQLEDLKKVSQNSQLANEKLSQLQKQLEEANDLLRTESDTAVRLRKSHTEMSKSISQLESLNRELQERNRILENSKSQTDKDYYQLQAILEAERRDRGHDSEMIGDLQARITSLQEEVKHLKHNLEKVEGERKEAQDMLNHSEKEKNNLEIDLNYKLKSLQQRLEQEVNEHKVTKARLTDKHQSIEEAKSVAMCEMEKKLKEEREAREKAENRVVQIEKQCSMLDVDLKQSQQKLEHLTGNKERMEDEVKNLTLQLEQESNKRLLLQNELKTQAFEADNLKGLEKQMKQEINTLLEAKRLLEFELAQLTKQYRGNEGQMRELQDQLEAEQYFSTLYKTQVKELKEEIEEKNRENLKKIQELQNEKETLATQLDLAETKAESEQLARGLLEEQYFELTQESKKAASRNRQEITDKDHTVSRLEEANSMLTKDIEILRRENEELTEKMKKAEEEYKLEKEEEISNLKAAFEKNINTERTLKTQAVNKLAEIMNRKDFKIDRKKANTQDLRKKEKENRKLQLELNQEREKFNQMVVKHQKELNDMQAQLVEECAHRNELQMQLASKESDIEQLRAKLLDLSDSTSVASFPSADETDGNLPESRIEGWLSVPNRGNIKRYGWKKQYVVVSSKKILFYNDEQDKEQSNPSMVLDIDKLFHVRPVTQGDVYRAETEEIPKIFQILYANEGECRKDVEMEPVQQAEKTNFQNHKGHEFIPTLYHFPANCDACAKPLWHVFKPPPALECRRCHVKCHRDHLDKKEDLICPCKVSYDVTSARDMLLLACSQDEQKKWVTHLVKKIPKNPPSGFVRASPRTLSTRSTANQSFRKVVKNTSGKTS

Sequence of Protein kinase C beta type (Homo sapiens) (P05771 2-671 limits assumed): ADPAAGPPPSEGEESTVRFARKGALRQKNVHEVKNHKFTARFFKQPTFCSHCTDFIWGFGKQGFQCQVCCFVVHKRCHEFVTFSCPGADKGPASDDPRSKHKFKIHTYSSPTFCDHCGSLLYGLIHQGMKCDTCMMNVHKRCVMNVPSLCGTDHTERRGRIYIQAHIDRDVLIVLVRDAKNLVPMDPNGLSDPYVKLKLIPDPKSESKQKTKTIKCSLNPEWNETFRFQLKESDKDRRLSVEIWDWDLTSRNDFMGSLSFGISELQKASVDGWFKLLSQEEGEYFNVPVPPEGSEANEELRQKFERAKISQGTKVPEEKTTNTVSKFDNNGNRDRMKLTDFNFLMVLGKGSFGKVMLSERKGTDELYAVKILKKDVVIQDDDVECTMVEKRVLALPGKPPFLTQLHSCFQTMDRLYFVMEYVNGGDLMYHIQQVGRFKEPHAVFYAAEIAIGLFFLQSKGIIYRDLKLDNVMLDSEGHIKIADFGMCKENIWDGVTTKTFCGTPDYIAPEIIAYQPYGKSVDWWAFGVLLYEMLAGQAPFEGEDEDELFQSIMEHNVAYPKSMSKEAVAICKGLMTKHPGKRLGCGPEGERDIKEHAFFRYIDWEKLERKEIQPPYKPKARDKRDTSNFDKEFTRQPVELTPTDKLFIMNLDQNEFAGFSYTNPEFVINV
Sequence of Protein kinase C theta type (Homo sapiens) (Q04759 whole entry, looked up): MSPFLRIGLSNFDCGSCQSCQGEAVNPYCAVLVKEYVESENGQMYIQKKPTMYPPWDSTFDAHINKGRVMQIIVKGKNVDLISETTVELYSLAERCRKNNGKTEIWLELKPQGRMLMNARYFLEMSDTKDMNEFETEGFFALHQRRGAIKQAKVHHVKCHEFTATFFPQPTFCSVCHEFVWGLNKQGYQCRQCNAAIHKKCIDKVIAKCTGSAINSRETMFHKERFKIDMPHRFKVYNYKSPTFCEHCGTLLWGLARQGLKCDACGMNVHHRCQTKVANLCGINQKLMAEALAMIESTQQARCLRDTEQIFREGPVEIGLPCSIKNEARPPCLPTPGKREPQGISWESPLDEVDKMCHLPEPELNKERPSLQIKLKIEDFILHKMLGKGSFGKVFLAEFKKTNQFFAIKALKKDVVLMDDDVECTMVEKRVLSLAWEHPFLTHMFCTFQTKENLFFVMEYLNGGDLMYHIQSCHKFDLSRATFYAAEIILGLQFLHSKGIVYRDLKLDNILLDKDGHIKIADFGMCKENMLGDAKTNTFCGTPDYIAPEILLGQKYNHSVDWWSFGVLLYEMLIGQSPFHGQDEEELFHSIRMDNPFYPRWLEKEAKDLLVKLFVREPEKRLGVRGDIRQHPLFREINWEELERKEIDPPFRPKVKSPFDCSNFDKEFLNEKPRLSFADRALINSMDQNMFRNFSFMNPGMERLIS

SMILES | inhibition [1] [%] | inhibition [2] [%] | inhibition [3] [%] | inhibition [4] [%] | inhibition [5] [%] | inhibition [6] [%] | inhibition [7] [%] | inhibition [8] [%] | inhibition [9] [%] | inhibition [10] [%] | inhibition [11] [%] | inhibition [12] [%] | inhibition [13] [%] | inhibition [14] [%] | inhibition [15] [%] | inhibition [16] [%] | inhibition [17] [%] | inhibition [18] [%] | inhibition [19] [%] | inhibition [20] [%]
Fc1ccc(-c2ncn(CCCN3CCOCC3)c2-c2ccncc2)cc1 | 0.34 | 0.16 | 0.41 | -0.92 | -2.08 | 0.1 | 0.17 | 1.04 | 2.24 | 2.15 | 3.09 | 1.63 | 2.8 | 0.4 | 0.29 | 0.94 | 0.26 | -0.21 | -1.38 | 1.06
C/C(Nc1ccc(S(N)(=O)=O)cc1)=C1/C(=O)Nc2ccccc21 | 2.57 | -0.37 | 0.02 | -0.23 | 3.24 | -0.77 | 1.28 | 0.51 | 15.9 | 0.69 | 11.3 | -0.08 | 9.13 | 0.96 | 3.66 | 0.21 | 8.25 | 1.97 | 4.84 | 2.38
O=C(Nc1n[nH]c2cc(-c3cc(F)ccc3F)ccc12)C1CC1 | 1.94 | -0.39 | 2.69 | 1.32 | 1.51 | 1.71 | 4.18 | 2.95 | 3.73 | 3.73 | 4.95 | 3.61 | 3.98 | 3.55 | 4.78 | 2.47 | 5.6 | 1.14 | 1.88 | -0.49
